Source: PubChem (National Center for Advancing Translational Sciences (NCATS))
A selection: hits, their analogues and other compounds. The true share with any hit is near 15%.
TDP1 cell CPT = DT40-hTDP1 cell growth loss with CPT; chicken DT40 Tdp1-/-;hTDP1 cells + 20 nM CPT, ATP luminescence, 48 h; Potency, µM (titrated, usually from 46.2 µM), inactives show top-dose activity change, negative = growth inhibition, actives largely listed as inhibitors; hit rate 12% among 420,000; AID 686979; also: nearly all actives have a fitted effect of over 55% in size
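Cell growth measured by CellTiter-Glo luminescence after a minimum 48 h, 37 C compound exposure with 20 nM CPT in Tdp1-knockout DT40 cells stably expressing hTDP1, seeded 400/well; qHTS titration format.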
VP16 counter = counter-screen for ROR gamma inhibitors: Gal4-VP16 reporter; Drosophila S2 Gal4-VP16 UAS-luciferase, luminescence, 20 h; Potency, µM (titrated, usually from 53.6 µM), without a hit: top-dose activity, negative = inhibition, most hits filed as inhibitors; hit rate 3.5% among 310,000; AID 2546;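 also: Gal4-VP16 expression switched on by copper sulfate through the metallothionein promoter; nearly all actives have a fitted effect of over 50% in size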
RORg inh = inhibitors of mouse ROR gamma transcriptional activity. P51450. Drosophila S2 Gal4-RORgamma UAS-luciferase reporter, 20 h. Potency, µM (doses to about 53.6 µM), without a hit: at the highest dose activity change, negative = inhibition, most hits filed as inhibitors. hit rate 5.4% among 310,000. AID 2551; also: nearly all actives have a fitted effect of over 60% in size
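Luminescence from a UAS-regulated Photinus luciferase reporter in stably transfected Drosophila Schneider cells is measured; decreased signal marks ROR gamma inhibition. Fusion expression is induced by 700 uM copper sulfate for 20 hr.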
TDP1 cell noCPT = qHTS for Inhibitors of human tyrosyl-DNA phosphodiesterase 1 (TDP1): qHTS in cells in absence of CPT; DT40 Tdp1-/- hTDP1 cells, no CPT, ATP luminescence, 48 h; Potency, µM (doses to about 46.2 µM), for inactives: top-dose activity change, negative = growth inhibition, usual class: inhibitors; hit rate 15% among 420,000; also: nearly all actives have a fitted effect of over 55% in size
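Luminescent ATP content (CellTiter-Glo) served as the growth readout. Knockout chicken DT40 cells expressing human TDP1 were exposed to compounds without camptothecin for a minimum 48 hr at 37 °C.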
12-LOX inh = inhibitors of human 12S-lipoxygenase ALOX12 | purified 12hLO, xylenol orange hydroperoxide absorbance | hit rate 1.1% among 580,000 | Potency, µM (doses to about 108 µM), for the others: at the top dose activity change, negative = inhibition, hits mostly inhibitors
Target sequence (P18054 whole entry, looked up): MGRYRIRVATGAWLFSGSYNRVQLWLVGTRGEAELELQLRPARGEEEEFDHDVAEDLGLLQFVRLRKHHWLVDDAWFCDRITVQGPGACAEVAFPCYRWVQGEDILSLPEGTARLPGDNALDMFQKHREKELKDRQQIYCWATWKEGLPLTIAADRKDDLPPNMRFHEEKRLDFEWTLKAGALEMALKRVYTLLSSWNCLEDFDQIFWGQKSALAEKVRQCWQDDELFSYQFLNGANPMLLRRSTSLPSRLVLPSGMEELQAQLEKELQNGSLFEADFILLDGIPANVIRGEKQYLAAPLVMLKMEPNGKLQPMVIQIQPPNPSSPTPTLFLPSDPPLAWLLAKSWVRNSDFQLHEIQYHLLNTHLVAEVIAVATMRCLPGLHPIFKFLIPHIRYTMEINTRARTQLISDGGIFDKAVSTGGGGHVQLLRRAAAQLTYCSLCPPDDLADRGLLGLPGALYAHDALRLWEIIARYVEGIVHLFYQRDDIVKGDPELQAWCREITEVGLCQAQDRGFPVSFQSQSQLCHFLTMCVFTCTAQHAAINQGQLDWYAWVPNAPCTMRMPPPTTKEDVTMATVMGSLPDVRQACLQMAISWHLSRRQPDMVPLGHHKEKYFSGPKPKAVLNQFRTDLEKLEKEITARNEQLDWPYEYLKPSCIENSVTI
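Purified human 12hLO at 150 nM in 25 mM Hepes, 0.01% Triton X-100, pH 7.0, preincubated 15 min at room temperature with compound. Reaction started with 40 uM arachidonic acid, 30 min at room temperature. Hydroperoxide measured by Fe-xylenol orange, 573/405 nm absorbance ratio.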
ELG1 DNA repair = inhibitors of ELG1-dependent DNA repair in HEK293T cells. Potency, µM (doses to about 46.1 µM), inactives show at the highest dose activity change, negative = inhibition, most hits filed as inhibitors. HEK293T ELG1-luciferase reporter, luminescence, 16 h; DNA damage induced by 5-fluorouridine. hit rate 2.3% among 330,000; also: nearly all actives have a fitted effect of over 55% in size
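HEK293T cells expressing luciferase-tagged ELG1 (2,000/well) received 5-Fluorouridine plus compound or DMSO for 16 hr at 37 °C. Luciferase was read by ONE-Glo luminescence after 30 min at room temperature.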
* marks the source's active call; other numbers are inactive results; [ ] = remark or other dose. Calls follow the shape of the dose curve; as a rule, active = well fitted curve in the direction sought with a large enough effect; inconclusive = small, poorly fitted or top-dose-only effect, or another doubt; inactive = no such curve, though single readings can be large; an effect the other way counts as inactive or inconclusive. % is scaled to controls: 0 for no effect and ±100 for the full control effect; potency is read from the fitted curve at half-maximal effect.

Screening Cn1ccnc1CN1CCCCC1C(=O)Nc1ccc(Oc2cccnc2)cc1 (centres undefined) returned TDP1 cell CPT 15µM*, VP16 counter 3%, RORg inh -9%, TDP1 cell noCPT 23µM*, 12-LOX inh 23% and ELG1 DNA repair 3%.
COc1cccc(NC(=O)CSC2=Nc3ccccc3C3=NC(CC(=O)NCc4cccs4)C(=O)N23)c1 (centres undefined) was read as TDP1 cell CPT 10µM*, TDP1 cell noCPT inconclusive and 12-LOX inh -20%.
Screening CCCCN(CC)C(=O)NNC(=O)C(C)Oc1ccc(C#N)cc1 (centres undefined) returned 12-LOX inh 6%.
CS(=O)(=O)N1CCc2ccc(C(=O)N3CCN(Cc4ccc5c(c4)OCO5)CC3)cc21 was read as 12-LOX inh 18%.
For CN(C)C(=O)c1ccc(-c2cc3c(Nc4cccc(Oc5ccccc5)c4)nccc3n2C)cc1 the results were 12-LOX inh -1%.
CCOC(=O)C1=C(C)OC(N)=C(C#N)C1c1cc(F)ccc1F (centres undefined) was read as TDP1 cell CPT inconclusive, VP16 counter 12%, RORg inh -16%, TDP1 cell noCPT inconclusive, 12-LOX inh -17% and ELG1 DNA repair inconclusive.
`CC(C)N1C(=O)C2(CCCC2)C1C(=O)N1CCN(Cc2ccccc2)CC1` (centres undefined) gave 12-LOX inh -2%.
CCOc1ncccc1C(=O)Nc1cc2c(cc1Br)OCCO2 was read as TDP1 cell CPT 21µM*, TDP1 cell noCPT 12µM*, 12-LOX inh inconclusive and ELG1 DNA repair -30%.
Screening COc1ccc(C(=O)Nc2ccc(O)c3ccccc23)cc1 returned TDP1 cell CPT inconclusive, TDP1 cell noCPT 26µM* and 12-LOX inh inconclusive.
For COc1cc(CNCc2ccccn2)ccc1OCc1ccccc1Cl the results were TDP1 cell CPT inconclusive, VP16 counter inconclusive, RORg inh 14µM*, TDP1 cell noCPT inconclusive, 12-LOX inh 3% and ELG1 DNA repair -17%.
`Cc1ccc(NC(=O)CCCn2c(=O)c3cccn3c3cccnc32)c(C)c1` gave TDP1 cell CPT 9%, TDP1 cell noCPT -6% and 12-LOX inh -24%.
Cn1ccc2c(N3CCCCCC3)cc3c(c21)C1CCC3C1 (centres undefined) was read as TDP1 cell CPT 15µM*, TDP1 cell noCPT 12µM* and 12-LOX inh inconclusive.
`C/C=C/CC(=O)N1CCC(Oc2ccccc2OC)(C(=O)O)CC1` gave 12-LOX inh 3%.
Screening N#Cc1c(F)cccc1N1CCN(Cc2ccc3c(c2)OCO3)CC1 returned TDP1 cell CPT 16µM*, VP16 counter -20%, RORg inh 39%, TDP1 cell noCPT inconclusive, 12-LOX inh 5% and ELG1 DNA repair inconclusive.
CCOC(=O)C1CCN(CC(=O)Nc2ccc(OC)c(Cl)c2)CC1 was read as TDP1 cell CPT -2%, VP16 counter -6%, RORg inh 3%, TDP1 cell noCPT -3%, 12-LOX inh -16% and ELG1 DNA repair inconclusive.
For CCC(Oc1ccccc1F)C(=O)N1CCC(c2nc3ccccc3s2)CC1 (centres undefined) the results were TDP1 cell CPT inconclusive, TDP1 cell noCPT 16µM* and 12-LOX inh 3%.
For O=[N+]([O-])c1ccc(-c2nnc3n2CCCCC3)cc1 the results were TDP1 cell CPT -30%, VP16 counter 1%, RORg inh 2%, TDP1 cell noCPT 9%, 12-LOX inh 22% and ELG1 DNA repair 17%.
For COc1ccc(CCNC(=O)c2cccc(S(=O)(=O)N3CCCC3)c2)cc1OC the results were TDP1 cell CPT inconclusive, TDP1 cell noCPT inconclusive, 12-LOX inh -4% and ELG1 DNA repair -6%.
For CC(=O)Nc1ccc(C(=O)/C=C/c2ccco2)cc1 the results were TDP1 cell CPT 21µM*, VP16 counter 27%, RORg inh -27%, TDP1 cell noCPT inconclusive, 12-LOX inh inconclusive and ELG1 DNA repair inconclusive.
For O=S(=O)(c1cccc(C(F)(F)F)c1)N1CCC(Oc2ccc(-n3cnnn3)cc2)CC1 the results were TDP1 cell CPT 5.8µM*, TDP1 cell noCPT 4.6µM* and 12-LOX inh 0%.
COc1cccc(SCc2noc(C(=O)NCCC(C)C)c2C(=O)NCCC(C)C)c1 was read as TDP1 cell CPT 18µM*, TDP1 cell noCPT 15µM* and 12-LOX inh -8%.
For CNC(=S)N/N=C(\C)c1ccc2c(c1)OCO2 the results were TDP1 cell CPT 21%, VP16 counter inconclusive, RORg inh 7.1µM*, TDP1 cell noCPT inconclusive, 12-LOX inh 13% and ELG1 DNA repair inconclusive.
For COc1ccc2oc(-c3ccc(C)cc3)cc(=O)c2c1 the results were 12-LOX inh -11%.
Cc1cc2c(cc1C)-n1nnnc1C(N(C)CCc1ccccc1)C(=O)N2 (centres undefined) was read as TDP1 cell CPT 23µM*, TDP1 cell noCPT 15µM* and 12-LOX inh inconclusive.
Screening COc1ccc(C(=O)NC2CCCCC2)cc1 returned 12-LOX inh 8%.
For COc1ccc2cc(C(=O)Nc3cc(C)ccn3)c(C)nc2c1 the results were 12-LOX inh 3%.
`Cc1ccccc1C(=O)Nc1sc2c(c1C(=O)N1CCCCC1)CCC(C)C2` (centres undefined) gave TDP1 cell CPT 18µM*, TDP1 cell noCPT inconclusive and 12-LOX inh -24%.
Screening NC(=O)c1ccc(N=Nc2c(O)c3ccccc3[nH]c2=O)cc1 returned VP16 counter 5%, RORg inh -5% and ELG1 DNA repair 7%.
For COc1ccccc1CC(=O)N1CCC2(CC1)NC(=O)N(c1cccc(F)c1)N2 the results were 12-LOX inh 1.8µM*.
For Cc1ccc(C2Cn3nnc(-c4nc(-c5cccnc5)no4)c3CO2)c(C)c1 (centres undefined) the results were 12-LOX inh 16%.
COc1ccc(C(=O)Cn2nc(CNc3ccc(Br)cc3)[n+]3c2CCCCC3)cc1 was read as TDP1 cell CPT 3.7µM*, VP16 counter -9%, RORg inh inconclusive, TDP1 cell noCPT 2.6µM*, 12-LOX inh -8% and ELG1 DNA repair -19%.
